Records with an inconclusive call do not appear. A call without a number means that no potency is given here. The source made the active and inactive calls. Calls come from the whole dose curve; as a rule, active = well fitted activation curve with a large enough effect; inconclusive = small, poorly fitted or top-dose-only effect; inactive = flat fitted curve, though single readings scatter.
Test: qHTS for Inhibitors of Cell Surface uPA Generation: Confirmatory Assay for Cherry-picked Compounds
Settings: cell surface uPA activity generation, qHTS confirmation; series mostly up to 115 µM
How it was run: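 RAW 264.7 cells at 4000/well, incubated overnight, then treated with compounds. After 24 h at 37 C, viability was read by ATPlite luminescence. An increase in signal indicates blocked uPA-dependent LF entry.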
Potency is the fitted concentration of half-maximal effect.

| SMILES | Potency |
| --- | --- |
| C[C@H](O)[C@@H]1C(=O)N2CCc3ccc(-c4cccc(F)c4)cc3[C@@H]2C[C@@H]1N(C)C(=O)C(C)(C)C | inactive |
| COc1ccc(C(C(=O)NC2CCCC2)N(C(=O)c2ccoc2C)c2ccc(C)c(C)c2)cc1 (centres undefined) | inactive |
| CCc1c(C)sc(NC(=S)N2CC(C)OC(C)C2)c1C(=O)OC (centres undefined) | inactive |
| O=C(COc1cc2oc(=O)cc(-c3ccccc3)c2cc1Cl)NC(Cc1c[nH]c2ccc(O)cc12)C(=O)O (centres undefined) | inactive |
| COc1ccc([C@@H]2[C@@H]3C(=O)N(C(C)(C)C)C(=O)[C@@H]3[C@]3(C)C(=O)N(c4cccc(Cl)c4)C(=O)N23)cc1 | inactive |
| CCOC(=O)C1=C(C)NC(C)=C(C(=O)OCC)C1C(=O)OCC(=O)NCCc1ccccc1 | 9.27 µM (active) |
| CN(Cc1ccc(C(C)(C)C)cc1)C(=O)Cc1ccc(S(=O)(=O)N2CCOCC2)s1 | inactive |
| COc1cc(OC)cc(C(=O)NC(C(=O)Nc2ccc3c(c2)CCC3)C(C)C)c1 (centres undefined) | inactive |
| COc1cc(N/C(N)=N/c2nc(C)cc(C)n2)cc(OC)c1 | inactive |
| Cc1ccc2c(c1)N(CC(=O)NCCCc1ccccc1)C(=O)c1cccnc1O2 | inactive |
| Cc1oc2c(Cl)c(Cl)c(O)c(CN(C)C)c2c1C(=O)c1ccc(Cl)cc1 | inactive |
| C[C@@]12C(=O)N(CC3CCCO3)CC(=O)N1[C@H]1c3cc(Cl)ccc3OC[C@@H]1[C@@H]2c1ccccc1 (some centres undefined) | inactive |
| COc1ccc(C(c2sc3nc(C)nn3c2O)N2CCC(C(N)=O)CC2)cc1OC (centres undefined) | inactive |
| COc1cccc(CN(C)C(=O)c2cc(S(=O)(=O)N3CCCC3)ccc2C)c1OC | inactive |
